Molecules are shown by their SMILES. Records with an inconclusive call do not appear. Where a call stands in place of a potency, no number is given. Active and inactive are the calls of the source. Calls come from the whole dose curve; as a rule, active = well fitted inhibition curve with a large enough effect; inconclusive = small, poorly fitted or top-dose-only effect; inactive = no such curve, though single readings can be large or run the other way.

The nature of this assay: Primary qHTS for small molecule stabilizers of the endoplasmic reticulum resident proteome: Secreted ER Calcium Modulated Protein (SERCaMP) assay (AID 1508630). Conditions: SH-SY5Y GLuc-SERCaMP (Gaussia luciferase released on ER calcium loss) secretion, thapsigargin, luminescence; series mostly up to 38.4 µM. The text has this:
Assay Provider: Brandon K. Harvey Ph.D.
National Institute on Drug Abuse, National Institutes of Health, Baltimore, MD
Endoplasmic reticulum (ER) dysregulation is associated with human pathologies including neurodegenerative, cardiovascular, muscular, and diabetic conditions. Maintenance of ER calcium is critical for functions of the ER and its depletion can lead to loss of ER resident proteins, in a process termed exodosis. Therapeutic compounds capable of attenuating the redistribution of ER proteins under pathological conditions may slow or stop disease progression. To identify such compounds, we performed a quantitative high-throughput screen (qHTS) using the SERCaMP assay, which monitors secretion of ER resident proteins triggered by calcium depletion.
SERCaMP was initially developed as a reporter of ER calcium homeostasis using a Gaussia luciferase with a modified signal peptide and carboxy-terminus (GLuc-SERCaMP), modifications that confer secretion of the reporter in response to ER calcium depletion (Henderson et al., 2014). The assay was used to screen 9,501 compounds, including a collection of drugs approved by the FDA (US), EMA (EU), NHI (Japan), and HC (Canada) regulatory agencies (Huang et al., 2011). Since the SERCaMP reporter reflects the exodosis phenomenon (Trychta et al., 2018a), compounds identified in the screen have the potential to prevent exodosis by different mechanisms such as stabilizing ER calcium or augmenting ERS retrieval.
1. Henderson, M.J., Wires, E.S., Trychta, K.A., Richie, C.T., and Harvey, B.K. (2014). SERCaMP: a carboxy-terminal protein modification that enables monitoring of ER calcium homeostasis. Mol Biol Cell 25, 2828-2839.
2. Huang, R., Southall, N., Wang, Y., Yasgar, A., Shinn, P., Jadhav, A., Nguyen, D.T., and Austin, C.P. (2011). The NCGC pharmaceutical collection: a comprehensive resource of clinically approved drugs enabling repurposing and chemical genomics. Sci Transl Med 3, 80ps16.
3. Trychta, K.A., Back, S., Henderson, M.J., and Harvey, B.K. (2018a). KDEL Receptors Are Differentially Regulated to Maintain the ER Proteome under Calcium Deficiency. Cell Rep 25, 1829-1840 e1826.
SEQUENCE No. (1, 2, 3, etc.); […] (e.g., Cells, Incubation, Reagent, etc.); VALUE and DESCRIPTION.
1; Reagent; 5 uL; 1000 SH-SY5Y cells per wells
3; Compound; 23 nL; Control inhibitor / compound library
5; Reagent; 100 nM; Thapsigargin
7; Reagent; 1 uL; 0.5x coelenterazine
8; Detection; Luminescence; ViewLux imaging system
NOTES (numbers refer to sequence above)
1; SH-SY5Y human neuroblastoma cells stably expressing GLuc-SERCaMP (SH-SY5Y-GLuc-ASARTDL) cells were seeded in 1,536 well white tissue culture treated plates (Corning, Cat# 7464) in DMEM-high glucose-sodium pyruvate (ThermoFisher Scientific, Cat #10569) supplemented with 10% bovine growth serum (Hyclone), 10 U/ml penicillin (Gibco), 10 ug/ml streptomycin (Gibco), and 20 mM HEPES.
2; Assay plates were incubated for 5 hour at 37C in a humidified incubator containing 5% CO2.
3; qHTS libraries (23 nl, final concentrations of 1.53 uM, 7.67 uM, 38.3 uM) or controls (neutral control: DMSO, positive control: dantrolene) were added using a Kalypsis pin-tool Robotic System equipped with 1536 pinheads.
4; Cells were then incubated for 16 hours at 37C, 5% CO2.
5; Thapsigargin was added at 100 nM to deplete ER calcium stores.
6; Cells were incubated for 4 hour (37 °C, 5% CO2)
7; Gaussia luciferase in the medium was measured by adding 1 ul of 0.5x coelenterazine (final concentration 0.07x) prepared in Gaussia Luciferase Glow Assay Buffer (Pierce), without addition of the Cell Lysis Buffer Reagent.
8; Luminescence was measured using a ViewLux […] CCD imaging system (Perkin Elmer) equipped with clear filters. […] The same controls were also used for the calculation of the Z' factor, a measure of assay quality control, as previously described (Zhang et al., 1999). […]
A general note: qHTS replaces the single test concentration by a dilution series.
As to `Cc1cccc(Nc2ccncc2S(=O)(=O)NC(=O)NC(C)C)c1`, the Potency result was “inactive”.

For `CCOC(=O)c1ccc(OC(=O)CCCCCN=C(N)N)cc1`, the Potency entry is “inactive”. Under `CNCC[C@H](Oc1cccc2ccccc12)c1cccs1` stands “inactive”; under `CS(=O)(=O)c1ccc([C@@H](O)[C@@H](CO)NC(=O)C(Cl)Cl)cc1`, “inactive”.

Consider `O=C(N[C@H](CO)[C@H](O)c1ccc([N+](=O)[O-])cc1)C(Cl)Cl`, for which the Potency result is “inactive”.

`O=S(=O)(O)CCS`: the Potency result was “inactive”. `CC1=C(C(=O)O)N2C(=O)[C@@H](NC(=O)C(N)c3ccccc3)[C@H]2SC1` (stereo not given in full): the Potency entry is “inactive”. With `COc1ccc2c(c1)c(CC(=O)OCC(=O)O)c(C)n2C(=O)c1ccc(Cl)cc1`, the Potency result was “inactive”.

Turning to `O=C(O)c1cccnc1`, the Potency result was “inactive”.

As for `Cn1nnc2c(C(N)=O)ncn2c1=O`, the Potency result was “inactive”. As to `COC(c1ccccc1)(c1ccccc1)[C@H](Oc1nc(C)cc(C)n1)C(=O)O`, the Potency entry is “inactive”. Under `N[C@@H](Cc1ccc(O)c(O)c1)C(=O)O` stands “inactive”; under `CCCCOc1ccc(CC(=O)NO)cc1`, “inactive”.

`CC1=NN(c2ccccc2)C(=O)C1`: the Potency result was “inactive”.

Turning to `COc1ccc2cc3[n+](cc2c1OC)CCc1cc2c(cc1-3)OCO2`, the Potency result was “inactive”. Under `C1CCC(C(CC2CCCCN2)C2CCCCC2)CC1` (stereo not given) stands “inactive”; under `CCCc1cc(C(N)=S)ccn1`, “inactive”. On to `CC[C@H](C)C(=O)O[C@H]1C[C@@H](C)C=C2C=C[C@H](C)[C@H](CC[C@@H]3C[C@@H](O)CC(=O)O3)[C@H]21`, for which the Potency entry was “inactive”. As for `Nc1nc(N)nc(-c2cc(Cl)ccc2Cl)n1`, the Potency entry was “inactive”. Regarding `COC(=O)Nc1nc2ccc(S(=O)c3ccccc3)cc2[nH]1` (stereo not given), the Potency entry was “inactive”. As to `Nc1nc(F)nc2c1ncn2[C@@H]1O[C@H](CO)[C@@H](O)[C@@H]1O`, the Potency entry is “inactive”.

Consider `C[C@@H]1CN(c2c(F)c(N)c3c(=O)c(C(=O)O)cn(C4CC4)c3c2F)C[C@H](C)N1`, for which the Potency result is “inactive”. With `C#CCN[C@@H]1CCc2ccccc21`, the Potency result was “inactive”.

Turning to `Cc1nnc(C(=O)NC(C)(C)c2nc(C(=O)NCc3ccc(F)cc3)c(O)c(=O)n2C)o1`, the Potency result was “inactive”. Take `NC(=O)N1c2ccccc2CC(=O)c2ccccc21`: the Potency result is “inactive”. As for `CCCc1nc(C)c2c(=O)[nH]c(-c3cc(S(=O)(=O)N4CCN(CC)CC4)ccc3OCC)nn12`, the Potency entry is “inactive”. Under `COc1cc2ncnc(Nc3cccc(Cl)c3)c2cc1OC` stands “inactive”.

For the compound `CC[C@H](NC(C)C)[C@H](O)c1ccc(O)c2[nH]c(=O)ccc12`, the Potency entry was “inactive”.

Take `Nc1[nH]c(=O)ncc1F`: the Potency entry was “inactive”. On to `CC(C)C[C@H](NC(=O)[C@H](CCc1ccccc1)NC(=O)CN1CCOCC1)C(=O)N[C@@H](Cc1ccccc1)C(=O)N[C@@H](CC(C)C)C(=O)[C@@]1(C)CO1`, for which the Potency entry is “inactive”. For the compound `CC1=CC(=O)c2ccccc2C1=O`, the Potency result is “inactive”. On to `CC(=O)CC(c1ccccc1)c1c(O)c2ccccc2oc1=O` (stereo not given), for which the Potency entry is “inactive”.

Take `CC(C)NCC(O)c1ccc(NS(C)(=O)=O)cc1` (stereo not given): the Potency result is “inactive”. Consider `NC(=O)c1cccnc1`, for which the Potency result was “inactive”.

In the case of `CCOC(=O)[C@H](CCc1ccccc1)N[C@H]1CCc2ccccc2N(CC(=O)O)C1=O`, the Potency result was “inactive”.

As to `CCc1cc(C(N)=S)ccn1`, the Potency entry was “inactive”. Regarding `C[C@@H](CN1CC(=O)NC(=O)C1)N1CC(=O)NC(=O)C1`, the Potency entry was “inactive”. `CC(C)OC(=O)OCOP(=O)(CO[C@H](C)Cn1cnc2c(N)ncnc21)OCOC(=O)OC(C)C`: the Potency result is “inactive”.

For `CC(C)(C)C(=O)OCOP(=O)(COCCn1cnc2c(N)ncnc21)OCOC(=O)C(C)(C)C`, the Potency result is “inactive”.

Turning to `Nc1nc(N)c2nc(CNc3ccc(C(=O)NC(CCC(=O)O)C(=O)O)cc3)cnc2n1` (stereo not given), the Potency result was “inactive”.

The record behind these values is PubChem BioAssay (NCATS).
